From PubChem BioAssay (NCI) come the findings set out here.

About 83,000 compounds went through this panel and 20% of them were active in at least one assay; those are over-represented in the sample as a whole.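 Testing used 96-well plates and a 48-hour single-concentration exposure. Example: -40 means 40% of the starting cells died.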 Values without a mark were called inactive. Calls of active or inactive are those of the source.

This experiment relates to NCI-H522 lung. As to the kind of experiment: NCI-60 one-dose screen, 48 h (100 = growth as untreated, 0 = no growth, -100 = all killed). The note with it: 10 µM unless noted. On the procedure:
Growth inhibition of the NCI-H522 human Non-Small Cell Lung tumor cell line is measured as a screen for anti-cancer activity. Cells are grown in 96 well plates and exposed to the test compound for 48 hours. Compounds are tested at a single concentration, which is 10^-5 M for most compounds. The reported endpoint is percent growth (GI% or GIPRCNT), where numbers from 0 - 100% represent growth inhibition, and numbers from -100% - 0 represent cell death. For example, a value of 40 represents 60% growth inhibition. A value of 0 means no net growth occurred over the course of the experiment. A value of -40 indicates 40% of cells at the beginning of the experiment died by the end of the experiment. A value of -100 means all cells are dead at the end of the experiment.
NCI-60 Human Tumor Cell Lines Screen was performed using the standard one-dose NCI protocol, which is described in more detail at https://dtp.cancer.gov/discovery_development/nci-60/default.htm.
Compounds with GIPRCNT values below 10 were considered active. Activity score was based on GIPRCNT using the following formula: […]
Score is 0 for GIPRCNT values of 100 or above, 50 for GIPRCNT values of 0, and 100 for GIPRCNT values of -100.
In the case of `COc1cc2nc(-c3ccc(Cl)cc3)cc(OCCCN3CCC(O)CC3)c2cc1OC`, the growth is 33.4%.

Take `NNC(=O)c1ccc(-n2nc(-c3ccccc3)c3ccccc32)cc1`: the growth is 79.8%.

Regarding `CSc1nc2sc3cccc(Cl)c3n2c(=N)c1C#N`, the growth is 78.9%.

On to `Oc1ccc(C(c2ccc(O)cc2)c2ccc(Br)cn2)cc1`, for which the growth is 42.6%. The result for `CC1(C)CC[C@]2(C(=O)O)CC[C@]3(C)C(=CC[C@@H]4[C@@]5(C)Cc6c([nH]c7ccccc67)C(C)(C)[C@@H]5CC[C@]43C)[C@@H]2C1` reads 31.5%. The result for `N#CC1=C(N)Oc2c(cnn2-c2ccc([N+](=O)[O-])cc2[N+](=O)[O-])C1c1ccccc1` (stereo not given) reads 95.3%; that for `C=C1C(=O)O[C@H]2[C@H]1CC/C(COC(=O)NCc1c[nH]c3ccc(F)cc13)=C\CC[C@@]1(C)O[C@@H]21`, -75.2% (active); that for `COCc1cnccc1NC1CCCCCC1`, 89.9%.

On to `Cc1nn(-c2ccccc2)c(Oc2c(Cl)cccc2Cl)c1/C=N/N=c1\sc2ccccc2n1C`, for which the growth is 65.5%. As for `O=C(O)c1ccc(-c2nn(-c3ccc(C(F)(F)F)cc3)cc2CNc2ccc(Oc3ccccc3)cc2)cc1`, the figure is 80.2%; as for `COc1cc(/C=N/O)nc(-c2ccccn2)c1`, 7.77% (active).

For the compound `N#C/C(=C\c1ccc(C(F)(F)F)cc1)c1cc2ccccc2[nH]1`, the growth was 84.5%. The result for `COc1cc(/C=C/c2cc(O)c(C(C)=O)c(O)c2)cc2c1O[C@]1(C)CC[C@@H](O)C(C)(C)[C@H]1C2` reads 79%; that for `Cc1nc2sccn2c1-c1nc2sccn2c1/C=C1/C(=O)Nc2ccccc21`, -6.81% (active); that for `COc1cc(F)c(/C=C/c2cc(/C=C/c3cc(OC)c(OC)cc3F)on2)cc1OC`, 62.3%. As for `CC(C)(C)c1cc(/C=N/NC(=O)c2ccccc2NC(=O)c2cccs2)c(O)c(C(C)(C)C)c1`, the figure is 27.8%. The result for `COc1ccc(C(=O)Nc2cccc(C3CCc4c(cc(OC)c(OC)c4OC)O3)c2)cc1` (stereo not given) reads 42.7%; that for `CCOC(=O)CSc1nc2ccccc2c(=O)n1Cc1ccc(S(N)(=O)=O)cc1`, 91.3%; that for `N#Cc1cccc(-c2ccc3c(c2)NC(=O)/C3=C\c2ccc[nH]2)c1`, 28.7%.

Consider `CC/C(=C\c1ccc(OC)cc1)C(=O)c1ccc(OC)cc1`, for which the growth is 74.3%. The result for `Cc1cccc(NC(=O)Nc2ccc(-c3ccc4c(c3)NC(=O)/C4=C\c3ccc[nH]3)cc2)c1` reads 85.3%; that for `COc1cc2c(=O)n(CCCN(C)C)c3c4cc5c(cc4ccc3c2cc1OC)OCO5`, 53.9%. The result for `O=C(Cc1ccccc1)NNc1nc(Cl)nc(N2CCN(C(c3ccccc3)c3ccccc3)CC2)n1` reads -26.6% (active); that for `C=C1C(=O)O[C@H]2[C@H]1CC/C(COC(=O)NCc1c[nH]c3ccc(Br)cc13)=C\CC[C@@]1(C)O[C@@H]21`, -89.9% (active); that for `Brc1ccc2[nH]cc(-c3cncn3CCc3ccccc3)c2c1`, 51.1%.

With `c1ccc(Cn2cnc3ccc(-c4nc(-c5ccc6c(c5)ncn6C5CCCCC5)cn5ccnc45)cc32)cc1`, the growth is -35.2% (active). Take `O=C1c2ccccc2CCC12OC2c1cn(-c2ccccc2)nc1-c1ccc(Cl)cc1` (stereo not given): the growth is 87.1%. As for `COc1ccc(C(=O)CC#N)cc1`, the figure is 113%; as for `O=C(Nc1ccccc1)Nc1ccc2cc3ccc(NC(=O)Nc4ccccc4)cc3nc2c1`, -4.64% (active). As for `COc1cc2oc(-c3cccc(C(=O)Nc4ccc(Br)cc4)c3)cc(=O)c2c(OC)c1OC`, the figure is 60.9%; as for `COc1ccc(CCn2cncc2-c2c[nH]c3ccccc23)cc1`, 83.7%. The result for `C=C1C(=O)O[C@H]2[C@H]1CC/C(CNC(=O)/C=C/c1ccccc1)=C\CC[C@@]1(C)O[C@@H]21` reads -86.8% (active); that for `COc1ccc2c(c1)C(=O)CC(c1ccccc1OC)O2` (stereo not given), 93%. Take `N#CC1=C(N)Oc2c(ccc3ccccc23)C1c1ccccc1Cl` (stereo not given): the growth was -7.02% (active). The result for `CC1(C)CC(O)CCCCCCOc2c(CN)cccc2NC(=O)c2nc(cnc2N)-c2ccc(cc2)S1(=O)=O` (stereo not given) reads 12.6%.

Turning to `Cn1cc(-c2nc(-c3c[nH]c4c(Cl)nccc34)cs2)c2cc(Br)ccc21`, the growth was 78.7%. The result for `O=C(Nc1ccc(NC(=O)c2cc(=O)[nH]c3ccccc23)cc1)Nc1cccc(Cl)c1` reads 84.6%; that for `COc1ccc2c(c1)oc1c(C)c3c(c(C)c12)C(=O)N(CCN1CCOCC1)C3=O`, 29.8%. As for `COc1cc(CC(=O)c2ccc(O)c(OC)c2)ccc1O`, the figure is 88.4%. The result for `Cc1ccc(NC(=O)c2cc(-c3nc4ccccc4s3)c(=O)n(NS(=O)(=O)c3ccc(Cl)cc3)c2N)cc1` reads 94.4%.
